Bioassay records as filed in PubChem BioAssay.
A selection: hits, their analogues and other compounds. The true share with any hit is near 4.7%.
RecA splice inh – Mtb RecA intein splicing inhibition. P9WHJ3. cell-free RecA intein splicing, fluorescence. inhibition, % (concentration not given with the values). 290,000 compounds, 0.75% hits. AID 2221; in the data active = inhibition above about 30%
3CLpro inhibitor – SARS-CoV 3CLpro protease inhibition; inhibition, % at 6 µM; 290,000 compounds, 0.14% hits; P0C6X7; recombinant SARS-CoV 3CLpro, quenched FRET peptide cleavage; in the data active = inhibition above about 12%
CCHFV vOTU inh – blocks the CCHF virus ovarian tumor domain protease; inhibition, % at 11.5 µM; 370,000 compounds, 0.55% hits; CCHFV vOTU protease, Pep-AMC fluorescence; in the data active = inhibition above about 30%
Mtb FBA inh – Mtb fructose-bisphosphate aldolase inhibition; purified M. tuberculosis FBA, fluorescence read-out; 360,000 compounds, 2.3% hits; AID 588726; inhibition, % at 1 µM; P9WQA3
Target sequence (P9WQA3 whole entry, looked up): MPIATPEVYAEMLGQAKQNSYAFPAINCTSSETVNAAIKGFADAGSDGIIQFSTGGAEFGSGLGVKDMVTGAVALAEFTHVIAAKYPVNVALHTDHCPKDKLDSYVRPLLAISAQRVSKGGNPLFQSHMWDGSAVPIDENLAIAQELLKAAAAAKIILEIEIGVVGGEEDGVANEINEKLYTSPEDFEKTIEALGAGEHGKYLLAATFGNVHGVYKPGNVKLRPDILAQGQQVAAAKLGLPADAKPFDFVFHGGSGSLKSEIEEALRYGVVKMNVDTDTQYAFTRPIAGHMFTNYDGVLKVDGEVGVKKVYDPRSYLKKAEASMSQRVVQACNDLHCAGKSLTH
GDH-TPI counter-1 – inhibits GDH-TPI coupling enzymes, artifact for Mtb FBA screen | GDH-TPI coupled enzyme counterscreen, NADH absorbance | 360,000 compounds, 1.2% hits | inhibition, % at 4.8 µM; in the data active = inhibition above about 30%
DUSP3 inh – blocks human VHR1 dual specificity phosphatase; recombinant VHR phosphatase, pNPP absorbance; inhibition, % at 13.3 µM; 290,000 compounds, 0.52% hits; AID 1654; in the data active = inhibition above about 50%
Target sequence (P51452 whole entry, looked up): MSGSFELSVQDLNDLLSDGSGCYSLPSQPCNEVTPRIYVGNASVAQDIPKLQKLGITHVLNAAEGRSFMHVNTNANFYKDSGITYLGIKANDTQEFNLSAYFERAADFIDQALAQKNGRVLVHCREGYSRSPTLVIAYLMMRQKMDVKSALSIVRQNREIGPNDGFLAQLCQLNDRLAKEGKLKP
Mtb FBA inh conf – Mtb FBA inhibition, confirmed; shares compounds with Mtb FBA inh; purified M. tuberculosis FBA, fluorescence read-out; inhibition, % at 1 µM; 5,600 compounds, 78% hits; AID 651616
GDH-TPI counter-2 – counter-screen for M. tuberculosis FBA inhibitors: GDH-TPI coupled enzyme inhibition. shares compounds with Mtb FBA inh. GDH-TPI coupled enzyme counterscreen, fluorescence. inhibition, % at 1 µM. 5,600 compounds, 81% hits; in the data active = inhibition above about 10%
GDH-TPI dose – GDH-TPI dose response counter-screen for Mtb FBA; shares compounds with Mtb FBA inh; GDH-TPI coupled enzyme assay, fluorescence, artifact counterscreen; IC50, µM; 170 compounds, 79% hits; call rule not given here
Of the large screens only hits and unclear results are named; the others gave an inactive call (follow-up assays come after a bar, where shown). Rule as the data show it, unless noted: active = inhibition above about 27%; inactive = the rest.

CCCC(C(=O)Nc1ccc2c(C)cc(=O)oc2c1)c1ccccc1 (stereo unspecified)	Mtb FBA inh 27.9 | Mtb FBA inh conf inactive | GDH-TPI counter-2 inactive | GDH-TPI dose 2.81
COc1cc2c(cc1OC)-c1cc(NC3CCCCCCC3)nc(=O)n1CC2	none
COc1ccc(CCNC(=O)COc2ncnc3cc([N+](=O)[O-])ccc23)cc1	none
COCc1cc(=O)n2[nH]cc(-c3ccsc3)c2n1	Mtb FBA inh 54.7 | Mtb FBA inh conf 93.7 | GDH-TPI counter-2 84.3
CN1CCCCC(NC(=O)COCc2ccccc2)C1=O (stereo unspecified)	none (no result: RecA splice inh, 3CLpro inhibitor, Mtb FBA inh, GDH-TPI counter-1, DUSP3 inh)
CC(Oc1ccccc1F)C(=O)NNC(=O)CCNC(=O)c1ccccc1Cl (stereo unspecified)	none
Fc1cccc(-n2c(-c3ccco3)nc3nc4ccccc4nc32)c1	Mtb FBA inh 52 | Mtb FBA inh conf 73 | GDH-TPI counter-2 49
COc1ccc(-c2nnc(SCC(=O)NN=C(C)c3cccc4ccccc34)n2-c2ccccc2)cc1	none (no result: RecA splice inh, 3CLpro inhibitor, Mtb FBA inh, GDH-TPI counter-1, DUSP3 inh)
COc1ccc2cc(C(=O)CS(=O)(=O)c3ccccc3)c(=O)oc2c1	Mtb FBA inh 57 | Mtb FBA inh conf 56 | GDH-TPI counter-2 46
COc1ccc(CNC(=S)Nc2ccc3nc(N4CCN(C)CC4)cc(C)c3c2)cc1	none
O=C(NC1CCCCC1)N(CCN1CCOCC1)Cc1cc2cc3c(cc2[nH]c1=O)OCCO3	Mtb FBA inh 30.5 | Mtb FBA inh conf 98.5 | GDH-TPI counter-2 79.1
NC(=O)c1ccccc1N=Cc1cccnc1	none (no result: 3CLpro inhibitor, DUSP3 inh)
N#CCC(=O)N/N=C/c1ccc(Cl)cc1	none
CN(C)c1ccc(C2C=C(c3ccc(Cl)cc3OC(F)F)Nc3ncnn32)cc1 (stereo unspecified)	none (no result: 3CLpro inhibitor)
CCC(C)NC(=S)Nc1ccc2nc(N3CCOCC3)cc(C)c2c1 (stereo unspecified)	Mtb FBA inh 28.6 | Mtb FBA inh conf inactive | GDH-TPI counter-2 inactive
c1csc(-c2nc3ccccc3[nH]2)c1	Mtb FBA inh 47.7 (no result: RecA splice inh) | Mtb FBA inh conf 63.3 | GDH-TPI counter-2 47.1
Cc1cc2c(SCc3ccccc3Cl)nc(N)nc2nc1C	Mtb FBA inh 86 (no result: RecA splice inh, 3CLpro inhibitor, DUSP3 inh) | Mtb FBA inh conf inactive | GDH-TPI counter-2 inactive | GDH-TPI dose 1.3
CCCCOc1ncnc2c1[nH]c1ccc(C)cc12	Mtb FBA inh 38.3 (no result: RecA splice inh) | Mtb FBA inh conf inactive | GDH-TPI counter-2 inactive
O=C(Nc1cccc2ccccc12)N1CC=C(c2ccccc2)CC1	Mtb FBA inh 33 | Mtb FBA inh conf 55 | GDH-TPI counter-2 68
O=C(CCn1nnc(-c2cccs2)n1)N1CCCCC1	none (no result: RecA splice inh, 3CLpro inhibitor, Mtb FBA inh, GDH-TPI counter-1, DUSP3 inh)
COc1ccccc1CCC[C@@H](CCS(=O)(=O)C(C)C)CC1CCCCC1	none (no result: RecA splice inh, 3CLpro inhibitor, Mtb FBA inh, GDH-TPI counter-1, DUSP3 inh)
CCOC(=O)c1cnc2c(-c3ccc(F)cc3)cnn2c1C(F)(F)F	Mtb FBA inh 74 (no result: RecA splice inh, CCHFV vOTU inh) | Mtb FBA inh conf inactive | GDH-TPI counter-2 inactive
O=c1oc2c3c4c(cc2c2c1CCC2)OCCN4CCC3	Mtb FBA inh 97 (no result: RecA splice inh) | Mtb FBA inh conf 79 | GDH-TPI counter-2 58
CCCc1cc(=O)oc2c(C)c(OCC(=O)N3CCC(C(=O)O)(c4ccccc4)CC3)ccc12	Mtb FBA inh 31.9 | Mtb FBA inh conf 102.9 | GDH-TPI counter-2 90.6
COc1ccc(-c2sc3ccc(N4CCOCC4)cc3c2C#CC2(O)CCCCC2)cc1	none (no result: RecA splice inh, 3CLpro inhibitor, DUSP3 inh)
O=C(Cc1nc2ccccc2[nH]1)N/N=C/c1ccccc1	none
CCOc1ccc(-c2nc(C#N)c(N3CCN(CC)CC3)o2)cc1	Mtb FBA inh 59 | Mtb FBA inh conf 44 | GDH-TPI counter-2 49
CCOc1c2ccc(C(=O)NCc3ccc(C)cc3)cc2nn1CC	Mtb FBA inh 67.3 | Mtb FBA inh conf 66.9 | GDH-TPI counter-2 44.5
CCc1nc(C)cn1S(=O)(=O)c1ccc([N+](=O)[O-])cc1	none
COc1ccc(-n2c(SCC(=O)N/N=C/c3ccccc3OCC(=O)O)nc3ccccc3c2=O)cc1	none
O=C(N/N=C/c1ccc2c(c1)OCO2)c1cc(-c2ccncc2)nc2ccccc12	none
O=C(O)c1ccc(-n2cc(-c3cc4ccccc4oc3=O)[nH]c2=S)cc1	Mtb FBA inh 32 (no result: RecA splice inh) | Mtb FBA inh conf 139 | GDH-TPI counter-2 99
CCn1c2ccccc2c2cc(/C=N/n3c(C)nnc3C)ccc21	Mtb FBA inh 39.9 (no result: RecA splice inh) | Mtb FBA inh conf 61.9 | GDH-TPI counter-2 48.0
COc1cc(OC)cc(-c2c(C#Cc3ccsc3)c3cc(-c4cc(OC)c(OC)c(OC)c4)ccc3n2C)c1	Mtb FBA inh 46.5 (no result: RecA splice inh, 3CLpro inhibitor, DUSP3 inh) | Mtb FBA inh conf inactive | GDH-TPI counter-2 inactive
COc1ccc(Br)cc1CNC(=O)c1ccc2c(c1)N(C)CCS2	Mtb FBA inh 49.9 | Mtb FBA inh conf active | GDH-TPI counter-2 152.4
Cc1cccc2c1-c1sc(C(=O)N3CCCCC3)cc1CO2	Mtb FBA inh 42 | Mtb FBA inh conf inactive | GDH-TPI counter-2 19
CCC(C)N(C(=O)COC(=O)c1cc([N+](=O)[O-])ccc1N1CCOCC1)C1CCS(=O)(=O)C1 (stereo unspecified)	none (no result: 3CLpro inhibitor, DUSP3 inh)
COc1ccc2cc3cc(C(=O)Nc4ccc5c(c4)OCO5)oc3nc2c1	none
OC(c1ccc(F)c(F)c1)c1nc(-c2csc3ccccc23)cs1 (stereo unspecified)	none (no result: RecA splice inh, 3CLpro inhibitor, DUSP3 inh)
Cc1cc(=O)oc2cc(NC(=O)C(C)N3C(=O)C4CCCCC4C3=O)ccc12 (stereo unspecified)	Mtb FBA inh 84.7 (no result: RecA splice inh, 3CLpro inhibitor, DUSP3 inh) | Mtb FBA inh conf 64.7 | GDH-TPI counter-2 34.7
Cc1ccc(C=Nc2ccccc2C(N)=O)cc1	Mtb FBA inh 65.0 | Mtb FBA inh conf 83.0 | GDH-TPI counter-2 74.3
CCCCNC(=O)c1cc2cc(CC)ccc2[nH]1	Mtb FBA inh 31 | Mtb FBA inh conf 79 | GDH-TPI counter-2 65
N#CC1=C(S)N(c2ccccc2)C(c2ccc(-c3cc(Cl)ccc3Cl)o2)NC1=O (stereo unspecified)	none
Cc1nn(-c2ccc(F)cc2F)c2c1-c1nc(N3CCCC3)ncc1CC2	Mtb FBA inh 30 | Mtb FBA inh conf active | GDH-TPI counter-2 active
